Screens from PubChem BioAssay.
NPC1 promoter act: qHTS Assay for NPC1 Promoter Activators | Huh7 NPC1 promoter luciferase reporter, 24 h | Potency, µM (top dose mostly 9.22 µM), for the others: at the highest dose activation, actives largely listed as activators | hit rate 2.4% among 320,000 | AID 485313, 2010; note: % of control where 0% means no effect; nearly all actives have a fitted effect of over 60% in size
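NPC1 promoter–luciferase Huh7 cells; 24 h compound; luminescence.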
FLuc counter: qHTS profiling assay for firefly luciferase inhibitor/activator using purifed enzyme and Km concentrations of substrates (counterscreen for miR-21 project). AID 588342, 2011. Luciferin 4-monooxygenase (Photinus pyralis), P08659. purified FLuc, Km substrates, luminescence inhibition. hit rate 6.9% among 360,000. Potency, µM (doses to about 57.5 µM), for inactives: at the top dose activity change, negative = inhibition, actives largely listed as inhibitors;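 note: plate controls were vehicle for no effect and reference inhibitor for full effect; nearly all actives have a fitted effect of over 55% in size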
Target sequence (P08659 whole entry, looked up): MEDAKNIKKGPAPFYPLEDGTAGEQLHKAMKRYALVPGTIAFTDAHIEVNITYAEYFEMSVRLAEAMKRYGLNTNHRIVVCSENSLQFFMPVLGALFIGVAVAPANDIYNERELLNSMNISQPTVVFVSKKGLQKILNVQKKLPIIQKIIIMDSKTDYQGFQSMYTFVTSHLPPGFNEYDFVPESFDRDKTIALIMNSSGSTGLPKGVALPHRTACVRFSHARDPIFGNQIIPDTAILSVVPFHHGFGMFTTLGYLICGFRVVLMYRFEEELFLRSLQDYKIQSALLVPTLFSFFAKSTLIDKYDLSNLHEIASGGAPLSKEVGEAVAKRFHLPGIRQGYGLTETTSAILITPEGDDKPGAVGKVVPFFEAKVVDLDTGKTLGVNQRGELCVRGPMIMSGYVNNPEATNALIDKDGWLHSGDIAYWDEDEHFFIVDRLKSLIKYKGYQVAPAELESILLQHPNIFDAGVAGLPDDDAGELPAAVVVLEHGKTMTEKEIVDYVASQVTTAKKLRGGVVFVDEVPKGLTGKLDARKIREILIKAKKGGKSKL
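Purified P. pyralis luciferase, 10 nM final, with Km-level 10 uM D-luciferin and 10 uM ATP in 50 mM Tris acetate pH 7.5, 10 mM Mg acetate, 0.01% Tween-20, 0.05% BSA; 6-point qHTS titration about 60 µM downward; luminescence read.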
ELG1 genotox: qHTS screen for small molecules that induce genotoxicity in human embryonic kidney (HEK293T) cells expressing luciferase-tagged ELG1; HEK293T ELG1-luciferase reporter, luminescence, 16 h; Potency, µM (top dose mostly 46 µM), for the others: at the highest dose activity change, positive = activation, hits mostly activators; hit rate 1.3% among 330,000; AID 504466, 2011; note: % of control where 0% means no effect; nearly all actives have a fitted effect of over 60% in size
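Luminescence read-out: rising ELG1-luciferase signal, reflecting elevated ELG1 protein under genetic stress, flags genotoxic compounds. Cells were treated for 16 hr at 37 °C before ONE-Glo detection.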
ELG1 repair inh: qHTS screen for small molecules that inhibit ELG1-dependent DNA repair in human embryonic kidney (HEK293T) cells expressing luciferase-tagged ELG1; Potency, µM (series often up to 46.1 µM), inactives show top-dose activity change, negative = inhibition, usual class: inhibitors; AID 504467, 2011; hit rate 2.3% among 330,000; HEK293T ELG1-luciferase reporter, luminescence, 16 h; DNA damage induced by 5-fluorouridine; note: % is set by controls: 0 for no effect and ±100 for the full control effect; nearly all actives have a fitted effect of over 55% in size
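Step one: seed 2,000 cells per well. Step two: pin-transfer compound or DMSO alongside 5-fluorouridine. Step three: incubate 16 hr, 37 °C, 5% CO2. Step four: add ONE-Glo, wait 30 min, read luminescence.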
Rab9 promoter act: qHTS Assay for Rab9 Promoter Activators; Potency, µM (doses to about 9.22 µM), without a hit: at the top dose activation, negative = inhibition, actives largely listed as activators; AID 485297, 2010; hit rate 2.8% among 320,000; Huh7 Rab9 promoter-luciferase reporter, luminescence, 24 h; note: % of control where 0% means no effect; nearly all actives have a fitted effect of over 60% in size
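Rab9 promoter-driven luciferase in stably transfected Huh7 cells; 1500 cells/well rested 2 h, exposed to compound in DMSO for 24 h at 37 °C, 5% CO2. Luminescence read 10 min after adding luciferase reagent at ambient temperature.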
SMN2 splice enh: qHTS Assay for Enhancers of SMN2 Splice Variant Expression | HEK293 SMN2-luciferase splicing reporter, luminescence, 30-36 h | hit rate 2.8% among 210,000 | Potency, µM (doses to about 46.1 µM), without a hit: at the highest dose activity change, positive = activation, hits mostly activators; note: % of control where 0% means no effect; nearly all actives have a fitted effect of over 55% in size
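HEK293 cells carry an SMN2 […]–luciferase reporter in which exon 7 inclusion puts luciferase in frame. Cells were plated 10-12 h before compound addition, then incubated 30-36 h at 37C. ONE-Glo luminescence was read; sodium butyrate at 4.5 mM final served as control.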
ELG1 FLuc counter: qHTS screen for small molecules that inhibit ELG1-dependent DNA repair: Hit Confirmation in Cell-Based Luciferin Assay | hit rate 3% among 350 | cell-free firefly luciferase luminescence counter-screen, ViewLux | shares compounds with ELG1 repair inh | Potency, µM (series often up to 46.1 µM), inactives show top-dose activity change, negative = inhibition, most hits filed as inhibitors | AID 624247, 2012; note: % is set by controls: 0 for no effect and ±100 for the full control effect
ELG1 Luc conf: HTS assay for small molecules that inhibit ELG1-dependent DNA repair in human embryonic kidney (HEK293T) cells expressing luciferase-tagged ELG1: Hit Confirmation; hit rate 68% among 670; Potency, µM (titrated, usually from 46.1 µM), for inactives: at the highest dose activity change, negative = inhibition, usual class: inhibitors; shares compounds with ELG1 repair inh; HEK293T ELG1-luciferase levels, luminescence; cells co-treated with 5-fluorouridine; AID 624248, 2012; note: % is set by controls: 0 for no effect and ±100 for the full control effect; nearly all actives have a fitted effect of over 55% in size
ELG1 MMS Luc: MMS-stimulated human ELG1 repair inhibition, confirmed; AID 624249; HEK293T luciferase-tagged ELG1 level, MMS stimulated; shares compounds with ELG1 repair inh; Potency, µM (titrated, usually from 46.1 µM), for the others: top-dose activity change, negative = inhibition, hits mostly inhibitors; hit rate 53% among 670; note: % is set by controls: 0 for no effect and ±100 for the full control effect; nearly all actives have a fitted effect of over 60% in size
ELG1 5-FU: qHTS screen for small molecules that inhibit ELG1-dependent DNA repair: Hit Confirmation with 5FU Viability. 670 tested, under 10 active. shares compounds with ELG1 repair inh. AID 624250, 2012. Potency, µM (highest dose often 46.1 µM), for the others: at the highest dose activity change, negative = viability loss, usual class: cytotoxic. cell viability with 5-FU, ELG1-dependent repair;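 note: ELG1-luc HEK293T cells cotreated with 5-fluorouridine at 10 µM final; viability measured 16 h after compound addition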
ELG1 MMS cell: qHTS screen for small molecules that inhibit ELG1-dependent DNA repair: Hit Confirmation with MMS Viability | Potency, µM (highest dose often 46.1 µM), for the others: at the top dose activity change, negative = viability loss, most hits filed as cytotoxic | hit rate 33% among 670 | AID 624251, 2012 | shares compounds with ELG1 repair inh | Cell viability with MMS, ELG1-dependent DNA repair;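 note: ELG1-luc HEK293T cells co-treated with 10 µM MMS; viability read 16 h after compound addition; % is set by controls: 0 for no effect and ±100 for the full control effect; nearly all actives have a fitted effect of over 60% in size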
ELG1 unstim viab: qHTS screen for small molecules that inhibit ELG1-dependent DNA repair: Hit Confirmation with Unstimulated Viability Assay; shares compounds with ELG1 repair inh; hit rate 8% among 900; AID 624252, 2012; cell viability counter-screen, unstimulated, luminescence; Potency, µM (highest dose often 45.9 µM), inactives show top-dose activity change, negative = loss of viability, hits mostly cytotoxic;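 note: compound exposure lasted 16 hours before reading; % is set by controls: 0 for no effect and ±100 for the full control effect; nearly all actives have a fitted effect of over 55% in size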
FLuc biochem: qHTS screen for small molecules that inhibit ELG1-dependent DNA repair: Hit Confirmation in Biochemical Luciferin Assay; shares compounds with ELG1 repair inh; purified firefly luciferase, luminescence counter-screen; Potency, µM (top dose mostly 57.5 µM), for the others: top-dose activity, negative = inhibition, actives largely listed as inhibitors; hit rate 10% among 350; note: % is set by controls: 0 for no effect and ±100 for the full control effect
Starred values were filed as active, the others as inactive; u = inconclusive; x = no result given. A selection: hits, their analogues and other compounds. The true share with any hit is near 9.2%. Calls come from the whole dose curve; as a rule, active = well fitted curve in the direction sought with a large enough effect; inconclusive = small, poorly fitted or top-dose-only effect, or another doubt; inactive = no such curve, though single readings can be large; an effect the other way counts as inactive or inconclusive. Potency is the fitted concentration of half-maximal effect.

SMILES	NPC1 promoter act	FLuc counter	ELG1 genotox	ELG1 repair inh	Rab9 promoter act	SMN2 splice enh	ELG1 FLuc counter	ELG1 Luc conf	ELG1 MMS Luc	ELG1 5-FU	ELG1 MMS cell	ELG1 unstim viab	FLuc biochem
COc1cc2[nH]c(=O)n(CCCCCC(=O)N3CCN(c4ccccc4)CC3)c(=O)c2cc1OC	-4%	4%	-34%	16µM*	-2%	-10%	u	13µM*	16µM*	8%	u	u	-18%
CC(=O)Nc1ccc(/C=C/c2sc3ccccc3[n+]2CCCCI)cc1	x	x	x	x	x	x	x	x	x	x	x	-18%	x
Cc1ccc(Nc2nc(-c3ccncc3)nc3ccccc23)cc1	-1%	1%	6%	2.6µM*	-6%	x	42%	4µM*	18%	-2%	-14%	-18%	-10%
O=C(Nc1cccnc1)c1ccc(Cl)c(S(=O)(=O)N2CCOCC2)c1	-2%	2%	-5%	u	6%	x	x	x	x	x	x	x	x
COc1ccc(CCNC(=O)c2ccc3[nH]c(C)c(C)c3c2)cc1OC	x	-14%	x	x	x	x	x	x	x	x	x	x	x
COc1cc(-c2cc(C(=O)Nc3cc(S(=O)(=O)N4CCOCC4)ccc3C)c3ccccc3n2)cc(OC)c1OC	-3%	1%	-9%	3.7µM*	-3%	x	x	5µM*	u	u	-4%	u	x
N#Cc1ccc(CSc2nnc(Nc3ccccc3)s2)cc1	-1%	-1%	2%	-17%	-5%	-22%	x	x	x	x	x	x	x
COc1cc(NC(=O)C2CCC(CNc3c(N4CCCCC4)c(=O)c3=O)CC2)cc(OC)c1 (configuration not stated)	-2%	-2%	10%	u	0%	11%	-9%	11µM*	-8%	u	-16%	u	-6%
CC(=O)Cn1c(CN2CCN(C(=O)c3ccco3)CC2)nc2c1c(=O)n(C)c(=O)n2C	-3%	1%	4%	23%	-2%	x	x	x	x	x	x	x	x
CN1C(=O)c2ccc(NC(=O)c3ccc(N4CCCCC4)c([N+](=O)[O-])c3)cc2C1=O	-1%	-2%	-1%	3.7µM*	-7%	-9%	x	14µM*	14µM*	u	u	-18%	x
COc1ccc(Nc2nc(N)c([N+](=O)[O-])c(NCCO)n2)cc1	17%	u	8%	0%	1%	x	x	x	x	x	x	x	x
CCCCN(c1ccccc1)c1ncnc2c1cnn2-c1cccc(C)c1	x	-15%	x	x	x	x	x	x	x	x	x	x	x
CCOC(=O)c1sc2cccc(F)c2c1S(=O)(=O)NCc1ccccc1Cl	x	5%	x	x	x	x	x	x	x	x	x	x	x
O=C(NCc1ccco1)c1cccc(NS(=O)(=O)c2ccccc2F)c1	-1%	-1%	1%	-6%	-4%	-4%	x	x	x	x	x	x	x
CCCCc1ccc(NC(=O)C(=O)NCCN2CCN(Cc3ccc([N+](=O)[O-])cc3)CC2)cc1	-32%	5%	12%	3.3µM*	-32%	-77%	x	u	0.79µM*	0%	1.3µM*	-15%	x
CS(=O)(=O)Nc1ccccc1C(=O)Nc1ccccc1C(=O)N1CCCC1	4%	4%	-6%	-6%	2%	x	x	x	x	x	x	x	x
CCc1nc2ccc(C(=O)NCCc3ccc(OC)c(OC)c3)cc2nc1CC	3%	-2%	-4%	-13%	-2%	x	x	x	x	x	x	x	x
CCc1ccccc1NC(=O)c1sc2nc3n(c(=O)c2c1C)CCC3	x	5%	x	x	x	x	x	x	x	x	x	x	x
CCN(CC)S(=O)(=O)c1ccc(N2CCOCC2)c(NC(=O)c2cc(-c3ccccn3)nc3ccccc23)c1	-3%	-4%	-12%	1.8µM*	1%	-38%	x	4.4µM*	5µM*	-9%	10µM*	u	x
COc1ccc(C(=O)N/C(=C\c2cccs2)c2nc3ccccc3[nH]2)cc1OC	-1%	u	-2%	2.3µM*	0%	-17%	x	7.9µM*	1%	u	-1%	u	x
c1cncc(CSc2ccc(-c3cccnc3)nn2)c1	0%	-9%	3%	u	-2%	11%	x	x	x	x	x	x	x
